High-throughput results (PubChem)
An excerpt weighted towards active compounds, which were near 4.6% of everything screened.
TRHR ag – activates the human TRH receptor | P34981 | TRHR cells, calcium flux fluo-8, FDSS agonist mode | activation, % at 2 µM | 360,000 compounds, 0.18% hits; note: 0% is about no effect
Target sequence (P34981 whole entry, looked up): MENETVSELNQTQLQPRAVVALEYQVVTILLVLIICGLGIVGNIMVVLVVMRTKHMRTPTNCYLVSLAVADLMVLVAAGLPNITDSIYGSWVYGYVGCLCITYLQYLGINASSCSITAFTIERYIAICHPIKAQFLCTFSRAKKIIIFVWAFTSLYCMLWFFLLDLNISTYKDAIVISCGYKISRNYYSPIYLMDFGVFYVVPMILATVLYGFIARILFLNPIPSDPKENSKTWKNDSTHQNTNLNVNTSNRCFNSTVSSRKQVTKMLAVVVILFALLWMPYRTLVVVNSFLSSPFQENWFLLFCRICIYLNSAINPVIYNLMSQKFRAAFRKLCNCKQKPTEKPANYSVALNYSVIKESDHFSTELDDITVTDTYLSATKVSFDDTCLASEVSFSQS
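Agonist-mode FDSS calcium read (Ex 480/Em 530, 1 s cycles) in 1536-well TRHR cells with fluo-8 dye, after 10-cycle baseline and 23 nL compound addition; TRH at EC20 (10 nM final) added afterwards for the enhancer phase.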
TRHR PAM – TRH receptor (human) allosteric enhancement; enhancement, % at 2 µM; P34981; TRHR cells, fluo-8 calcium fluorescence, EC20 TRH enhancement; 360,000 compounds, 0.66% hits; in the data active = enhancement above about 30%; note: 0% is about no effect
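Enhancer read-out: after compound pinning and an initial kinetic agonist-mode read, an EC20 of TRH (10 nM final) was injected and fluo-8 calcium signal (Ex 480/Em 530) followed at 1 s/cycle for 100 cycles in TRHR-expressing cells.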
Epigenetic reg – epigenetic control regulation, reporter derepression; murine LDR cells, GFP reporter derepression, 30 h; Potency, µM (series often up to 53.9 µM), for inactives: at the top dose GFP activation, actives largely listed as activators; 280,000 compounds, 0.2% hits; active = well fitted activation curve with a large enough effect; note: potency is the fitted concentration of half-maximal effect; % of control where 0% means no effect; nearly all actives have a fitted effect of over 60% in size
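GFP-positive cell count by laser-scanning cytometry (objects 20–120 um) after 30 h, 37 C compound exposure of murine LDR cells; reporter is CMV-GFP integrated at a silenced locus, inducible by HDAC or DNMT inhibitors.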
D1 PAM – enhances dopamine response at the human D1 receptor; P21728; HEK293 TREx D1 cells, calcium flux, dopamine EC20 potentiation; potentiation, % at 10 µM; 360,000 compounds, 0.036% hits; in the data active = potentiation above about 30%; note: 0% is about no effect
D1 antagonist – blocks dopamine activation of the human D1 receptor | activity change, negative = inhibition, % at 10 µM | P21728 | HEK293 TREx D1 cells, calcium flux, dopamine EC80; active compounds read low | 360,000 compounds, 3.2% hits | AID 504652; in the data active = activity change below about -30%; note: % is set by controls: 0 for no effect and ±100 for the full control effect
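HEK293 T-REx cells expressing inducible, force-coupled D1 receptor; no-wash Ca dye, 30–90 min RT. Cmpd → 180 s read at 1 Hz → EC80 DA → 180 s read.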
D1 ag – human D1 receptor agonism | P21728 | HEK293 T-REx D1 cells, calcium flux, agonist mode | activation, % at 2 µM | 360,000 compounds, 1% hits | AID 504660; note: 0% is about no effect
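Inducible HEK293 T-REx D1 cells, force-coupled to calcium signalling, were plated at 4000 cells/well with tetracycline and held overnight at 30 C. After no-wash calcium dye loading, compound-evoked calcium rise over 180 s flagged agonists.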
* = called active by the depositor; . = not tested or not shown; ! = a repeat was not active. Cut-off read from the data, not from the text of the source, unless noted: active = activation above about 30%; inactive = the rest.

SMILES	TRHR ag	TRHR PAM	Epigenetic reg	D1 PAM	D1 antagonist	D1 ag
COc1ccc(/C=C(\C#N)C(=O)OCC(=O)NCc2ccccc2)cc1	0.1	0.4	0.0%	1.1	-0.1	0.0
Cc1ccc(S(=O)(=O)c2nnn3c2nc(NC2CCCCC2)c2sccc23)cc1C	-0.2	24.5	-6.2%	-6.2	-39.0*	14.9
C#CCOCCOCCOCCNc1nc(N2CCN(C(=O)CCCCCCCCCCNC(=O)[C@@H](CCC(=O)O)n3cc(CCCCCN)nn3)CC2)nc(N2CCN(C(=O)CCCCCCCCCCNC(=O)[C@@H](CCC(=O)O)n3cc(CCCCCN)nn3)CC2)n1	0.1	-10.2	.	-6.4	-32.3*	10.3
CCOC(=O)c1sc2cc([N+](=O)[O-])cc(SCC(C)C)c2c1N	14.2	-1.0	3.16µM*	-4.2	17.6	55.2*
CCOc1ccc(NC(=O)C2CCC(CNS(=O)(=O)c3ccc(Br)s3)CC2)cc1 (centres undefined)	0.9	4.1	1.6%	7.2	-0.8	2.2
CCOC(=O)/C(=N/Nc1ccc(OC)cc1)N1CCCc2ccccc21	-0.9	-3.1	-1.0%	-3.4	-41.8*	0.5
O=C(CN1C(=O)COc2ccc(Cl)cc21)Nc1ccc(F)cc1	1.1	2.6	1.9%	-5.9	-33.7*	24.8
CCOC(=O)N1CCN(Cc2nc3cc(NC(=O)c4ccc(OC)cc4)ccc3n2C(C)C)CC1	-0.4	-21.1	2.7%	-3.0	-39.0*	0.7
C/C(=N\NC(=O)COc1ccc([N+](=O)[O-])cc1)c1ccco1	-0.1	5.3	.	4.1	5.6	0.2
CC(Oc1cccc(Cl)c1)C(=O)Nc1ccc(S(=O)(=O)NC2=NCCCCC2)cc1 (centres undefined)	1.2	6.9	.	1.9	2.9	17.2
CCc1ccc(NC(=O)CN2C(=O)C3(SCC(=O)N3c3ccccc3)c3ccccc32)cc1 (centres undefined)	-0.7	27.5	7.2%	-0.9	-5.4	-0.2
CCOC(=O)C1CCN(Cc2oc(CO)cc(=O)c2O)CC1	-0.1	30.4*	-4.8%	-0.4	-4.0	4.3
COc1ccc(CCn2c3c(c(=O)[nH]c2=O)C(NC(=O)c2ccccc2OC)(C(F)(F)F)C(=O)N3)cc1OC (centres undefined)	0.9	-0.5	0.0%	-0.9	-10.7	1.9
CSc1ccccc1NC(=O)c1ccncc1	-0.1	1.9	0.0%	2.5	1.9	0.9
O=C(Nc1ccc(Cl)cc1Cl)c1cc(S(=O)(=O)N2CCC3(CC2)OCCO3)ccc1F	0.1	-3.4	3.2%	-2.7	-40.9*	1.9
Cc1cc(C)cc(NC(=O)Cn2cc3c(n2)CCCCC3)c1	-0.6	1.0	-0.7%	-0.2	-1.2	51.1*
CCN1CCN(C(=O)c2cc(S(=O)(=O)Nc3ccc(S(C)(=O)=O)cc3)ccc2Cl)CC1	-0.4	-21.2	-1.5%	-4.7	-47.2*	1.4
CCc1ccc(N/C(SCc2ccccc2C)=C(/C#N)C(=O)NCc2ccco2)cc1	2.9	-2.7	-0.2%	-4.2	-30.3*	30.0*
CC/C(=N\Nc1ccc([N+](=O)[O-])cc1)c1ccccc1	-0.6	6.8	4.0%	-9.6	-33.6*	24.0
COc1cccc(-c2oc3ccc(C)cc3c(=O)c2O)c1	6.0	-2.7	2.9%	-3.6	2.4	61.4*
COc1ccccc1OCCSc1nc(N)cc(N)n1	0.0	2.6	-0.8%	-9.4	-84.4*	0.0
NC(=O)CSCc1nc2ccccc2s1	1.5	36.6*	-10.0%	-1.1	11.9	4.1
C#CC[N+]1(CC#Cc2ccc(C#CC[N+]3(CC#C)CCOCC3)cc2)CCOCC1	0.2	3.2	0.0%	-3.5	-81.4*	0.3
Cc1ccc(Cn2ccn(CC(=O)Nc3ccccc3C(F)(F)F)c(=O)c2=O)cc1	0.9	0.2	0.0%	-5.5	-21.2	7.2
COc1ccc(-c2sc(Nc3ccccc3)n[n+]2-c2ccc(F)cc2)cc1Br	-0.2	-2.0	.	4.4	-4.1	-0.7
O=C(c1cc(-c2ccc(Cl)cc2)on1)N1CCc2ccccc2C1	0.5	-1.4	.	-4.8	-1.4	1.7
Cc1ccc(NC(c2ccc(Cl)cc2)c2nnc(-c3cccc(F)c3)o2)cc1C (centres undefined)	0.1	-0.3	3.2%	2.9	0.0	-0.8
CCOc1ccccc1NC(=O)c1nnn(CC(=O)Nc2ccccc2CC)c1N	0.7	9.7	0.0%	2.8	-5.5	-1.0
